Source: the supplement of paper PMC5662767
Values joined by “and” are separate entries in the source; they are usually repeats but may differ in a detail not shown here. Identical values can stand only once. Counter-ions that a name gives are not always drawn.

Test system: Drosophila S2 cl14 SmoIP sensor cells
Assay: normalized SmoIP GFP fluorescence (untreated unstimulated = 0%, untreated Hh-stimulated = 100%); higher = more Smo activation sensor fluorescence
Conditions: compound concentration: 2 uM, 24 h
[1] = stimulation: Hh conditioned medium (+Hh)
[2] = stimulation: mock conditioned medium (-Hh)
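Note: flow cytometry read-out as median GFP intensity of gated cells, compounds added 30 min before Hh-conditioned or mock medium, mock-treated cells serving as unstimulated baseline.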

Row | SMILES | normalized SmoIP GFP fluorescence [1] | normalized SmoIP GFP fluorescence [2]
1 | COc1cc([C@@H]2c3cc4c(cc3[C@@H](O[C@@H]3O[C@@H]5CO[C@@H](C)O[C@H]5[C@H](O)[C@H]3O)[C@H]3COC(=O)[C@H]23)OCO4)cc(OC)c1OP(=O)(O)O [Etopophos] | 178% | 28.7%
2 | CNC(=O)c1cc(Oc2ccc(NC(=O)Nc3cc(C(C)(C)C)nn3-c3ccc4ncccc4c3)c(F)c2)ccn1 | 183% | 0.605%
3 | CC(=O)Nc1nc2c(Oc3cc(-c4ccc(C(F)(F)F)cc4)ncn3)cccc2s1 | 111% | -4.7%
4 | CCOc1ccc(Cc2cc([C@@H]3O[C@H](CO)[C@@H](O)[C@H](O)[C@H]3O)ccc2Cl)cc1 [Dapagliflozin] | 75.9% | 1.57%
5 | NC(=O)c1noc([C@H](CCCC2CCCCC2)CC(=O)NO)n1 | 126% | -6.97%
6 | O=C(CCCCCCC(=O)Nc1ccccc1)NO [Vorinostat-(SAHA)] | 89.9% | 37.6%
7 | COc1ccc2c(Oc3ccc(NC(=O)c4c(C)n(CC(C)(C)O)n(-c5ccccc5)c4=O)nc3)ccnc2c1 | 158% | -1.11%
8 | c1cncc(CN2CCC(n3ncc4c(N5CCOCC5)nc(-c5ccc6[nH]ccc6c5)nc43)CC2)c1 | 104% | -4.53%
9 | C=CCc1cccc(/C=N/NC(=O)CN2CCN(Cc3ccccc3)CC2)c1O | 154% | -5.53%
10 | COC(=O)C1=C(C)NC(C)=C(C(=O)OC2CCCN(Cc3ccccc3)C2)C1c1cccc([N+](=O)[O-])c1 (stereo unspecified) [benidipine-hydrochloride] | 89.9% | -3.9%
11 | CC(=O)Oc1cc(C(F)(F)F)ccc1C(=O)O [triflusal] | 111% | -4.58%
12 | CCCNS(=O)(=O)Nc1ncnc(OCCOc2ncc(Br)cn2)c1-c1ccc(Br)cc1 [macitentan] | 126% | 15.2%
13 | COc1ccc(CNC(=O)Nc2ncc([N+](=O)[O-])s2)cc1 | 111% | -11%
14 | O=C(c1ccc(F)cc1)N1CCC[C@H](c2nc(-c3ccc(F)cc3)no2)C1 | 156% | -7.78%
15 | Nc1ncnc2c1c(-c1cnc3[nH]ccc3c1)nn2C1CCCC1 | 50.6% | -17.9%
16 | CCOC(=O)c1ccc(NC2CCCCC2)c(N)c1 [ferrostatin-1-fer-1] | 116% | -3.05%
17 | C=CC(=O)Nc1cccc(Nc2nc(Nc3ccc(OCCOC)cc3)ncc2F)c1 | 116% | -2.31%

Row | SMILES | normalized SmoIP GFP fluorescence [1] | normalized SmoIP GFP fluorescence [2]
18 | N#CCNC(=O)c1ccc(-c2ccnc(Nc3ccc(N4CCOCC4)cc3)n2)cc1 | 208% | 53.3%
19 | CN(NC(=O)CC(=O)NN(C)C(=S)c1ccccc1)C(=S)c1ccccc1 [Elesclomol] | 145% | 17.1%
20 | CC(C)N(C[C@H]1O[C@@H](n2cnc3c(N)ncnc32)[C@H](O)[C@@H]1O)[C@H]1C[C@@H](CCc2nc3cc(C(C)(C)C)ccc3[nH]2)C1 | 124% | -2.59%
21 | Cn1ncnc1[C@H]1c2n[nH]c(=O)c3cc(F)cc(c23)N[C@@H]1c1ccc(F)cc1 | 107% | -2.82%
22 | NC(N)=N/N=C/c1c(Cl)cccc1Cl [guanabenz-wy-8678-acetate] | 112% | -4.7%
23 | Cc1ccc(S(=O)(=O)c2ccc([N+](=O)[O-])o2)cc1 | 144% | 21.3%
24 | O=C(NC[C@H]1CN(c2ccc(N3CCOCC3=O)cc2)C(=O)O1)c1ccc(Cl)s1 [Rivaroxaban] | 103% | -1.34%
25 | Cc1cnc(Nc2ccc(N3CCN(C)CC3)cc2)nc1Nc1cccc(S(=O)(=O)NC(C)(C)C)c1 | 159% | -5.35%
26 | CC(C)N(CCCNC(=O)Nc1ccc(C(C)(C)C)cc1)C[C@H]1O[C@@H](n2ccc3c(N)ncnc32)[C@H](O)[C@@H]1O | 106% and 111% | -4.13% and -1.12%
27 | Cc1cc(F)c(Nc2ncnc3cc(OCc4ccccc4)ccc23)cc1O | 104% | -3.39%
28 | CCc1ccc(OCc2ccccc2C(=O)Nc2ccc3nc(C)cc(N)c3c2)cc1 | 164% | 14.4%
29 | Fc1cc(-c2cccc3ncc(-c4cnn(C5CCNCC5)c4)nc23)cc(F)c1CN1CCOCC1 | 145% | -4.08%
30 | CCOC(=O)[C@H](CCc1ccccc1)N[C@@H](C)C(=O)N1[C@@H](C(=O)O)C[C@@H]2CCC[C@@H]21 [Ramipril(Altace)] | 137% | -16.3%
31 | Nc1nccc(Oc2ccc(NC(=O)c3c[nH]cc(-c4ccc(F)cc4)c3=O)cc2F)c1Cl | 88.3% | -6.34%
32 | NC(=O)Nc1sc(-c2ccc(F)cc2)cc1C(N)=O [tpca-1] | 106% | -3.79%
33 | CNC[C@H](O)c1cccc(O)c1 [Phenylephrine-hydrochloride] | 108% | -14.9%
